In the library only some 2.3% were active in any assay of this set; here they are far more common.
pPAFAH inh: inhibitors of human plasma PAF acetylhydrolase (pPAFAH); recombinant pPAFAH, FP-rhodamine probe fluorescence polarization; inhibition, % at 3.39 µM; 1.5% of 330,000 active; AID 463082;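 active = inhibition above the mean inhibition across the screen plus 3 SD, cut at about 25% in these data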;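 note: inhibitors block binding of the rhodamine activity-based probe so polarization drops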
Target sequence (Q13093 whole entry, looked up): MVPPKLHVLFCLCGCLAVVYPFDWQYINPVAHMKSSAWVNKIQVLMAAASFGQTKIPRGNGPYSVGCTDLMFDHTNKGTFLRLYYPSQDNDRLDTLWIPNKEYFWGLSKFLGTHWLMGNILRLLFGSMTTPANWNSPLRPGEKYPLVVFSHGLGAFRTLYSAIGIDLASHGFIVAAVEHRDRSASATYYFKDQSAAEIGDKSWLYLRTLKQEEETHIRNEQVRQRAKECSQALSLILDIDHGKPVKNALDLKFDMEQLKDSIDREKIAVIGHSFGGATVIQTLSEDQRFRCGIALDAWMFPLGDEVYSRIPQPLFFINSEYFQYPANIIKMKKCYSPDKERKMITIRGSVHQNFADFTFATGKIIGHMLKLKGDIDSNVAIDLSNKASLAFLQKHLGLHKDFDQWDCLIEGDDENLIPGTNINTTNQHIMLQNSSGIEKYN
GSTO1 counter: GSTO1 inhibition, counter-screen for RBBP9 inhibitors; P78417; recombinant GSTO1, activity-based probe fluorescence polarization; inhibition, % at 5.96 µM; 1.1% of 300,000 active; AID 1974;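 active = inhibition above the campaign mean inhibition plus 3 SD, cut at about 35% in these data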
PAD4 FP inh: blocks human protein arginine deiminase 4; recombinant PAD4, RCA probe fluorescence polarization; inhibition, % at 6.36 µM; 0.41% of 330,000 active;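 active = percent inhibition above a cutoff equal to the mean of all tested compounds plus 3 SD, cut at about 15% in these data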
Fam108B counter: blocks mouse Fam108B hydrolase in RBBP9 counter-screen; 0.33% of 300,000 active; recombinant Fam108B, FP-Rh probe fluorescence polarization; AID 1947; inhibition, % at 9.51 µM;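 active = inhibition above the screen mean inhibition plus 3 SD, computed separately per campaign, cut at about 18% in these data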;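 note: inhibitors lower polarization as less probe binds the enzyme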
PME-1 inh: blocks human protein phosphatase methylesterase 1. inhibition, % at 5.9 µM. 0.53% of 320,000 active. recombinant PME-1, FP-Rh probe fluorescence polarization. Q9Y570;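 active = inhibition above the campaign mean of all compounds plus 3 SD, cut at about 26% in these data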;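 note: competitive labeling of PME-1 active site by serine hydrolase directed probe; inhibitors block probe labeling so polarization falls and inhibition rises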
Fam108b inh conf: Fam108b (mouse) hydrolase inhibition, confirmation assay; recombinant Fam108b, FP-Rh probe fluorescence polarization; shares compounds with Fam108B counter; AID 1978; inhibition, % at 9.51 µM; 44% of 930 active;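 active = inhibition above a limit from the primary screen, the mean over all compounds plus 3 SD, cut at about 19% in these data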;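 note: inhibitors free the probe so polarization falls as inhibition rises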
Fam108b ABPP HTS: inhibits mouse Fam108b in gel-based ABPP; shares compounds with Fam108B counter; recombinant Fam108b, fluorophosphonate probe; inhibition, % at 20 µM; 44% of 260 active; in the data active = inhibition above about 40%
GSTO1 confirm: confirmation of human GSTO1 inhibitors | shares compounds with GSTO1 counter | recombinant GSTO1, probe fluorescence polarization | inhibition, % at 5.96 µM | 54% of 2,400 active | AID 2176;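 active = inhibition above the primary screen's cutoff, its mean inhibition plus 3 SD, cut at about 35% in these data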;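 note: loss of polarization as inhibitors block binding of rhodamine sulfonate ester activity probe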
pPAFAH FP conf: confirmation of human plasma PAF acetylhydrolase (pPAFAH) inhibitors; shares compounds with pPAFAH inh; recombinant pPAFAH, FP-Rh probe fluorescence polarization; inhibition, % at 3.39 µM; 72% of 2,300 active;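 active = mean inhibition of the triplicate above the hit cutoff set for the earlier primary screen, cut at about 25% in these data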
A number is an active result; 0 = inactive; - = not tested or not shown.

SMILES | pPAFAH inh | GSTO1 counter | PAD4 FP inh | Fam108B counter | PME-1 inh | Fam108b inh conf | GSTO1 confirm | others
Oc1ccc(/C=N/Nc2cccc3cccnc23)c(O)c1 | 0 | 38.0 | 0 | 20.6 | 35.7 | 20.7 | 0
CC(=O)Nc1ccc(N/C=C2/CCCC2=O)cc1 | 0 | 0 | 0 | 0 | 0 | - | -
CCCCn1c(N)c(S(=O)(=O)c2ccc(C)cc2)c2nc3ccccc3nc21 | 0 | 0 | 0 | 0 | 0 | - | -
O=C(NCCO)Nc1ccc2nc(-c3ccco3)c(-c3ccco3)nc2c1 | 72.5 | 65.3 | 18.4 | 67.6 | 0 | 45.4 | 41.7 | Fam108b ABPP HTS=0
CCOc1cc(C(=O)OCC(=O)N(C)c2ccccc2)cc(OCC)c1OCC | 0 | 0 | 0 | 0 | 0 | - | -
Cc1ccc(S(=O)(=O)/N=C(\Sc2ccccc2)c2ccccc2)cc1 | 0 | 0 | 0 | 0 | 0 | - | -
O=C(c1cc(O)c(O)c([N+](=O)[O-])c1)c1ccccc1F | 58.9 | 0 | 0 | 49.0 | 0 | 91.3 | - | Fam108b ABPP HTS=0;pPAFAH FP conf=81.0
Cc1ccc(CNC(=O)/C=C/c2ccc(S(=O)(=O)NCc3ccco3)cc2)cc1 | 0 | 0 | 0 | 0 | 0 | - | -
Oc1ccc(/C=N/Nc2ccc(Cl)nn2)c(O)c1O | 57.5 | 71.0 | 0 | 23.4 | 0 | 0 | 0 | pPAFAH FP conf=0
c1coc(-c2nc(-c3ccco3)c(-c3ccco3)nc2-c2ccco2)c1 | 100.1 | 79.9 | 44.6 | 71.4 | 0 | 0 | 36.7 | pPAFAH FP conf=42.6
CCC1=NN(C(=O)Cc2ccc(OC)c(OC)c2)C(O)(C(F)(F)F)C1 (stereo unspecified) | 0 | 0 | 0 | 0 | 0 | - | -
O=C(O)C1C2CCC(O2)C1C(=O)Nc1ccc(F)c(Cl)c1 (stereo unspecified) | 0 | 0 | 0 | 0 | 0 | - | -
Oc1c(Br)cc(Br)cc1/C=N/Nc1ccc(Cl)nn1 | 0 | 0 | 0 | 0 | 0 | - | -
COc1cccc(C(=O)N2CCC(C(=O)NCc3ccco3)CC2)c1 | 0 | 0 | 0 | 0 | 0 | - | -
O=C(O)c1ccccc1N/N=C/c1cc(Br)cc(Br)c1O | 41.2 | 0 | 0 | 26.7 | 49.4 | 18.9 | - | pPAFAH FP conf=62.1
CN(c1ccccc1)c1ccc(/C=C(\CCC(=O)O)c2nc3ccccc3s2)cc1[N+](=O)[O-] | 53.9 | 0 | 0 | 20.2 | 0 | 0 | - | pPAFAH FP conf=57.6
COc1ccc(/C=N/NC(=O)c2cccc(S(=O)(=O)N3CCCC3)c2)cc1O | 0 | - | 0 | - | 0 | - | -
C/C(=N\NC(=O)c1ccc(-c2ccccc2)cc1)C1C(=O)c2ccccc2C1=O | 52.7 | 0 | 0 | 26.6 | 0 | 24.6 | - | pPAFAH FP conf=66.6
CC1=NN(c2ccccc2)C(=O)/C1=C/c1c(O)n(-c2ccc(F)cc2)[nH]c1=O | 53.5 | 0 | 0 | 46.5 | 50.9 | 50.8 | - | Fam108b ABPP HTS=0;pPAFAH FP conf=52.8
Nc1ccc(C(=O)N/N=C\c2cc(N=Nc3cccc4ccccc34)ccc2O)cc1 | 76.7 | 0 | 0 | 20.8 | 39.7 | 0 | - | pPAFAH FP conf=53.1
Cc1ccc(C(=O)O)cc1N1C(=O)c2cccc3c([N+](=O)[O-])ccc(c23)C1=O | 36.0 | 0 | 0 | 27.0 | 31.7 | 22.9 | - | pPAFAH FP conf=0
COc1ccc(CCn2c(C)cc(C(=O)CSc3nnc(N)s3)c2C)cc1 | 0 | 0 | 0 | 0 | 0 | - | -
O=C(NCCc1ccccc1)c1ccc2c(=O)[nH]c3c(C(=O)NCC4CCCO4)sc(=S)n3c2c1 (stereo unspecified) | 70.7 | 0 | 0 | 34.3 | 0 | 35.5 | - | Fam108b ABPP HTS=0;pPAFAH FP conf=83.9
CCOc1cc(C(N)=O)cc(OCC)c1OCC | 0 | 0 | 0 | 0 | 0 | - | -
COc1cc(CC(=O)NCC(C)(C)N2CCOCC2)cc(OC)c1OC | 0 | 0 | 0 | 0 | 0 | - | -
SMILES | pPAFAH inh | GSTO1 counter | PAD4 FP inh | Fam108B counter | PME-1 inh | Fam108b inh conf | GSTO1 confirm | others
O=c1cc(CSc2ccc(Cl)cc2)[nH]c2[nH]n(-c3ccccc3)c(=O)c12 | 42.5 | 0 | 0 | 19.4 | 0 | 0 | - | pPAFAH FP conf=26.9
CC(C)Oc1ccc(CCNC(=O)CC2C(=O)NCCN2C)cc1 (stereo unspecified) | 0 | 0 | 0 | 0 | 0 | - | -
COc1cccc(-n2c(=O)n(Cc3ccccc3)c(=O)c3[nH]cnc32)c1C | 0 | 0 | 0 | 0 | 0 | - | -
COC(=O)CCSC(=S)N1CCOCC1 | 0 | 0 | 0 | 0 | 0 | - | -
O=c1c(O)c(-c2cc(O)c(O)c(O)c2)oc2cc(O)cc(O)c12 | 66.1 | 78.8 | 0 | 30.9 | 0 | 0 | 48.0 | pPAFAH FP conf=81.5
CCOCC(=O)Nc1nnc(Cc2ccc(OC)c(OC)c2)s1 | 0 | 0 | 0 | 0 | 0 | - | -
CC(C)C(C)NC(=O)COC(=O)c1cc(S(=O)(=O)N(C)C)ccc1N1CCCC1 (stereo unspecified) | 0 | 0 | 0 | 0 | 0 | - | -

Screening results deposited in PubChem by The Scripps Research Institute Molecular Screening Center.
